The source of these data is PubChem BioAssay.

Activity calls are given as the source filed them. Rule as the data show it, unless noted: active = nuclear beta-catenin stimulation mostly above about 4.2% (no sharp cut-off); inactive = mostly below about 10%.

The nature of experiment [1]: Wnt pathway potentiators raising nuclear beta-catenin – imaging, WNT3A-conditioned medium, mouse C2C12, NPC library, primary screen (AID 1117326). Also: reference of the scale not given here. To be noted: stronger effect = higher value.
A short description of experiment [2]: stimulators of insulin release from INS-1E, primary screen, cell-based, 5 mM glucose, NPC library (AID 1117329;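 active = compound raises insulin release from rat beta cells at 5 mM glucose, no numeric limit stated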; also: reference of the scale not given here). To be noted: rat INS-1E insulin secretion, at 10 µM, stronger effect = higher value.
A short description of experiment [3]: growth inhibition of GSK3B-pretreated HCT116 cells – cell-based, CellTiter-Glo, 0.2 to 20 µM (AID 1117336;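 active = compounds lowering colon cancer cell viability after pretreatment blocking the GSK3B kinase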). The conditions noted are these: HCT116 viability after GSK3B inhibitor, at 20 µM, stronger effect = higher value. (Cellular ATP, detected with luciferase, serves as a proxy for viable cell number.)
Experiment [4] in a line: inhibition of endothelial tube formation, primary screen, imaging, VEGF stimulated, CD31 staining, tube area, NPC library (AID 1117340;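 active = compound that reduces growth-factor-driven endothelial tube area in a mixed cell culture, no cutoff stated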). The conditions noted are these: VEGF-stimulated ADSC/ECFC co-culture, at 10 µM, stronger effect = higher value.
The nature of experiment [5]: GLP1 release stimulators, primary, NCI-H716, NPC library (AID 1117341;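 active = compound raises GLP1 secretion from the human gut endocrine cells, with no numeric limit stated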; also: reference of the scale not given here). To be noted: NCI-H716 cells, at 10 µM, stronger effect = higher value.
Experiment [6] is described as follows: HCT116 colon cancer cell growth inhibition, primary screen, CellTiter-Glo luminescence, NPC library (AID 1117342;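 active = compounds that lower survival of HCT116 colon cancer cells in the luminescence readout, no numeric limit stated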). To be noted: at 20 µM (top of the series).
Experiment [7] can be described thus: reduced SW480 viability measured with CellTiter-Glo, NPC library, primary (AID 1117343;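 active = compounds that lower viability of the colon cancer cells in the luminescence readout, with no numeric limit stated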). The conditions noted are these: CellTiter-Glo luminescence; at 20 µM (top of the series).
The nature of experiment [8]: NPC library primary testing for decreased DLD-1 cell viability via CellTiter-Glo (AID 1117346;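 active = compounds that lower survival of DLD-1 colon cancer cells in the luminescence readout, no cutoff given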). The conditions noted are these: DLD-1 viability, CellTiter-Glo luminescence; at 20 µM (top of the series).

Regarding `O=C(O)[C@@H]1CSCN1`, the nuclear beta-catenin stimulation in experiment [1] (at 10 µM) is 0% (inactive); in experiment [1] (stimulation, at 2 µM) it was 0.2%. The insulin secretion stimulation in experiment [2] is -2.5% (inactive). In addition, the viability decrease in experiment [3] was -3.1% (inactive). Further, the tube area decrease in experiment [4] is 16.2% (inactive). For the same molecule, in experiment [5], the GLP1 secretion stimulation is -0.4% (inactive). The inhibition of viability in experiment [6] is 3.3% (inactive). The values for the viability decrease (inhibition) in experiment [7] and in experiment [8] were 38.4% (inactive) and 11.6% (inactive), respectively.

As to `O=C(O)/C=C\C(=O)O`, the nuclear beta-catenin stimulation in experiment [1] (at 10 µM) was 1.1% (inactive); in experiment [1] (stimulation, at 2 µM) it was 1.9%. The insulin secretion stimulation in experiment [2] was 2.7% (inactive). Further, the viability decrease in experiment [3] was -27.8% (inactive). The tube area decrease in experiment [4] was -3.6% (inactive). Also, the GLP1 secretion stimulation in experiment [5] was -3.8% (inactive). Besides, in experiment [6], the inhibition of viability is 4.1% (inactive). Moreover, the values for the viability decrease (inhibition) in experiment [7] and in experiment [8] were 33.2% (inactive) and -11% (inactive), respectively.

With `CCOc1ccc(S(=O)(=O)O)c2cccnc12`, the nuclear beta-catenin stimulation in experiment [1] (at 10 µM) is -0.1% (inactive); in experiment [1] (stimulation, at 2 µM) it was 0.5%. Also, in experiment [2], the insulin secretion stimulation was 6% (inactive). In experiment [3], the viability decrease was -10.2% (inactive). Besides, the tube area decrease in experiment [4] is -5.5% (inactive). For the same molecule, the GLP1 secretion stimulation in experiment [5] was -3.3% (inactive). Also, in experiment [6], the inhibition of viability was -0.3% (inactive). The viability decrease (inhibition) was 1.9% (inactive) in experiment [7] and 0.1% (inactive) in experiment [8].

Regarding `CCCCCCCCCCCCCCCC[N+](C)(C)Cc1ccccc1`, the nuclear beta-catenin stimulation in experiment [1] (at 10 µM) is 38.6% (inactive); in experiment [1] (stimulation, at 2 µM), 0.7%. For the same molecule, the insulin secretion stimulation in experiment [2] was 1% (inactive). The viability decrease in experiment [3] was 99.3% (active). Besides, the tube area decrease in experiment [4] was 109% (active). Also, the GLP1 secretion stimulation in experiment [5] is -4.3% (inactive). For the same molecule, the inhibition of viability in experiment [6] is 99.2% (active). For the same molecule, the viability decrease (inhibition) is 101% (active) in experiment [7] and 102% (active) in experiment [8].

Consider `CC(=O)/C=C/C=C1/C2CCC(C2)C1(C)C` (stereo unspecified), for which the nuclear beta-catenin stimulation was 1.2% (inactive) in experiment [1] (at 10 µM) and 3.3% in experiment [1] (stimulation, at 2 µM). In addition, in experiment [2], the insulin secretion stimulation is 0.6% (inactive). In addition, the viability decrease in experiment [3] was -80% (inactive). For the same molecule, the tube area decrease in experiment [4] is -0.7% (inactive). For the same molecule, the GLP1 secretion stimulation in experiment [5] was 0.1% (inactive). For the same molecule, the inhibition of viability in experiment [6] was -1.1% (inactive). Besides, the viability decrease (inhibition) in experiment [7] was 27% (inactive); in experiment [8], -15.2% (inactive).

In the case of `COc1cc(S(N)(=O)=O)cc(C(=O)O)c1OC`, the nuclear beta-catenin stimulation was -0.6% (inactive) in experiment [1] (at 10 µM) and 3.5% in experiment [1] (stimulation, at 2 µM). The insulin secretion stimulation in experiment [2] is 1.2% (inactive). Also, the viability decrease in experiment [3] is 16.8% (inactive). The tube area decrease in experiment [4] is -3.6% (active). Besides, the GLP1 secretion stimulation in experiment [5] is -1% (inactive). Also, the inhibition of viability in experiment [6] was 23.4% (inactive). Further, the figures for the viability decrease (inhibition) in experiment [7] and in experiment [8] were 18.9% (inactive) and -9.9% (inactive), respectively.

With `CCOc1ccccc1O[C@H](c1ccccc1)[C@H]1CNCCO1`, the nuclear beta-catenin stimulation in experiment [1] (at 10 µM) was -0.4% (inactive); in experiment [1] (stimulation, at 2 µM), -2.9%. The insulin secretion stimulation in experiment [2] is 5.4% (inactive). Besides, the viability decrease in experiment [3] is -2.9% (inactive). The tube area decrease in experiment [4] is -5.2% (inactive). For the same molecule, in experiment [5], the GLP1 secretion stimulation is 0.6% (inactive). The inhibition of viability in experiment [6] is 22.7% (inactive). Moreover, the viability decrease (inhibition) is 6.2% (inactive) in experiment [7] and 18.8% (inactive) in experiment [8].

For the molecule `C[N+]1(CC2COC(c3ccccc3)(C3CCCCC3)O2)CCCCC1` (stereo unspecified), the nuclear beta-catenin stimulation in experiment [1] (at 10 µM) was -2.3% (inactive); in experiment [1] (stimulation, at 2 µM), -1.4%. Further, the insulin secretion stimulation in experiment [2] is 5% (inactive). The viability decrease in experiment [3] was -13.4% (inactive). Moreover, the tube area decrease in experiment [4] is 10.1% (inactive). The GLP1 secretion stimulation in experiment [5] is -2.3% (inactive). The inhibition of viability in experiment [6] is 28.7% (inactive). In addition, the viability decrease (inhibition) in experiment [7] was 7.6% (inactive); in experiment [8], 3.2% (inactive).

For the molecule `CC(C)=CCCC(C)=CCCC(C)=CCCC(C)=CCC1=C(C)C(=O)c2ccccc2C1=O`, the nuclear beta-catenin stimulation in experiment [1] (at 10 µM) was -0.4% (inactive); in experiment [1] (stimulation, at 2 µM) it was 0%. Moreover, the insulin secretion stimulation in experiment [2] is 0.5% (inactive). Further, in experiment [3], the viability decrease is 27.6% (inactive). In addition, the tube area decrease in experiment [4] is 3.6% (inactive). Further, the GLP1 secretion stimulation in experiment [5] is -0.8% (inactive). The inhibition of viability in experiment [6] is 37.8% (inactive). Further, the viability decrease (inhibition) in experiment [7] is 12.3% (inactive); in experiment [8], 11.1% (inactive).

Consider `O=C1C(c2[nH]c3ccccc3c2O)=Nc2ccccc21`, for which the nuclear beta-catenin stimulation in experiment [1] (at 10 µM) was -0.7% (inactive); in experiment [1] (stimulation, at 2 µM) it was 1.4%. For the same molecule, the insulin secretion stimulation in experiment [2] is 1.2% (inactive). The viability decrease in experiment [3] was 18.2% (inactive). Also, in experiment [4], the tube area decrease was 27.2% (inactive). Besides, the GLP1 secretion stimulation in experiment [5] is 0.5% (inactive). The inhibition of viability in experiment [6] was 16.9% (inactive). The viability decrease (inhibition) was 24.1% (inactive) in experiment [7] and 0.2% (inactive) in experiment [8].

With `CCCCCCCCCCCCCCCCCC(=O)[O][Al]`, the nuclear beta-catenin stimulation in experiment [1] (at 10 µM) is 0.2% (inactive); in experiment [1] (stimulation, at 2 µM), -0.8%. In addition, the insulin secretion stimulation in experiment [2] is 0.8% (inactive). In experiment [3], the viability decrease is 2.3% (inactive). Moreover, the tube area decrease in experiment [4] is -3.5% (inactive). The GLP1 secretion stimulation in experiment [5] is -1.2% (inactive). For the same molecule, the inhibition of viability in experiment [6] is 5.4% (inactive). The viability decrease (inhibition) is -3.6% (inactive) in experiment [7] and -0.7% (inactive) in experiment [8].

As to `O=C(O)Cc1ccc(CCNS(=O)(=O)c2ccc(Cl)cc2)cc1`, the nuclear beta-catenin stimulation in experiment [1] (at 10 µM) is 0% (inactive); in experiment [1] (stimulation, at 2 µM) it was 0.1%. For the same molecule, in experiment [2], the insulin secretion stimulation is 0.2% (inactive). Moreover, the viability decrease in experiment [3] is -5.1% (inactive). The tube area decrease in experiment [4] was 3.3% (inactive). Besides, the GLP1 secretion stimulation in experiment [5] is -2.9% (inactive). In addition, the inhibition of viability in experiment [6] is -4% (inactive). Besides, the viability decrease (inhibition) in experiment [7] is 1.5% (inactive); in experiment [8], -6.1% (inactive).

Take `CCCCCCCCCCCCCCCC(=O)OCC(COC(=O)CCCCCCCCCCCCCCC)OC(=O)CCCCCCCCCCCCCCC`: the nuclear beta-catenin stimulation in experiment [1] (at 10 µM) is -0.4% (inactive); in experiment [1] (stimulation, at 2 µM), -0.6%. Besides, the insulin secretion stimulation in experiment [2] is 2.5% (inactive). Besides, the viability decrease in experiment [3] was -7.6% (inactive). For the same molecule, the tube area decrease in experiment [4] is -17.9% (inactive). Moreover, in experiment [5], the GLP1 secretion stimulation was -5.4% (inactive). Moreover, in experiment [6], the inhibition of viability is -1.3% (inactive). Further, the values for the viability decrease (inhibition) in experiment [7] and in experiment [8] were 2.7% (inactive) and -6.5% (inactive), respectively.

For `CCCCCCCCCCCC(=O)[O][Sn]([CH2]CCC)([CH2]CCC)[O]C(=O)CCCCCCCCCCC`, the nuclear beta-catenin stimulation in experiment [1] (at 10 µM) was 75.9% (active); in experiment [1] (stimulation, at 2 µM) it was 7.2%. In addition, the insulin secretion stimulation in experiment [2] is 0% (inactive). The viability decrease in experiment [3] is -72% (inactive). Moreover, the tube area decrease in experiment [4] is 94.7% (active). The GLP1 secretion stimulation in experiment [5] is 49% (active). The inhibition of viability in experiment [6] is 5.07% (inactive). The viability decrease (inhibition) was 133% (active) in experiment [7] and 101% (active) in experiment [8].
